Her2 expr inh – inhibitors of Her2 protein expression, primary screen, SKBR-3 cells, AlphaScreen, 66K library | Receptor tyrosine-protein kinase erbB-2 (Homo sapiens), P04626 | SKBR-3 HER2 protein level, 18-24 h; hits give low values | HER2 level % of control, % at 10 µM | actives 0.69% (n = 65,000) | AID 645, 2007;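 active = HER2 level under 5% of the carrier-only control; inconclusive = no clear call, values can overlap the other calls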;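 note: 100% = DMSO carrier and 0% = 500 nM PU-H71 HSP90 inhibitor; lower value means stronger loss of Her2 protein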
CatL inh – inhibitors of human cathepsin L, biochemical | Procathepsin L (Homo sapiens), P07711 | purified cathepsin L, fluorogenic substrate, fluorescence | inhibition, %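 (tested at 10 µM)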 | actives 0.17% (n = 58,000) | AID 460, 2006; in the data active = inhibition above about 45%;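 note: 0% = enzyme with no compound and 100% = no enzyme blank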
Target sequence (P07711 114-288 limits assumed): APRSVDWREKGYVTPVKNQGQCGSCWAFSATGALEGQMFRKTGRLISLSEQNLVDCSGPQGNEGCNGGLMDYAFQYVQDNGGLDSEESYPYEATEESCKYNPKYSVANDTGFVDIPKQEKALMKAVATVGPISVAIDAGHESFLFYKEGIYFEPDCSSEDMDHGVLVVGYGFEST
Target sequence (P07711 292-333 limits assumed): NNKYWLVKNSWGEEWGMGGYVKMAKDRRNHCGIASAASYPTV
CatB mix inh – cathepsin B inhibitors from pooled compounds, primary screen, biochemical, compound mixtures, AMC fluorescence; actives 0.06% (n = 62,000); Purified cathepsin B, AMC dipeptide fluorescence; inhibition, %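 (ten-compound pools at 5 µM per compound and 50 µM total)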; P07858; in the data active = inhibition above about 22%, passing the limit was not always enough; inconclusive = no clear call, values can overlap the other calls;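 note: 0% = enzyme without compound and 100% = no enzyme blank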
CatB block – human cathepsin B inhibitors, primary screen, biochemical, fluorogenic substrate. AID 453, 2006. inhibition, %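 (tested at 10 µM)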. actives 0.1% (n = 63,000). purified cathepsin B, fluorescence; in the data active = inhibition above about 21%;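 note: 0% = enzyme with no compound and 100% = no enzyme blank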
SKBR3 24h inh – SK-BR-3 proliferation inhibitors, primary screen, cell-based, human, 24 h | viability, % at 10 µM | actives 0.47% (n = 41,000) | SK-BR-3 viability, CellTiter-Glo ATP luminescence; hits give low values;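 active = viability at or below the median of all test compounds minus 3 SD, in both replicates if run twice, cut at about 45% in these data; inconclusive = duplicate replicates that disagree with each other; inactive = viability above that cutoff in every replicate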;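 note: 100% = median untreated cell wells and 0% = median positive control drug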
CatS inh – inhibitors of human cathepsin S, biochemical, compound mixtures; recombinant cathepsin S, AMC dipeptide fluorescence, pooled mixtures; inhibition, %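 (tested at 5 µM per compound within 10-compound mixtures)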; actives 0.06% (n = 62,000); in the data active = inhibition above about 32%, passing the limit was not always enough; inconclusive = no clear call, values can overlap the other calls;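 note: 0% = enzyme without compound and 100% = blank without enzyme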
Target sequence (P25774 115-331 limits assumed): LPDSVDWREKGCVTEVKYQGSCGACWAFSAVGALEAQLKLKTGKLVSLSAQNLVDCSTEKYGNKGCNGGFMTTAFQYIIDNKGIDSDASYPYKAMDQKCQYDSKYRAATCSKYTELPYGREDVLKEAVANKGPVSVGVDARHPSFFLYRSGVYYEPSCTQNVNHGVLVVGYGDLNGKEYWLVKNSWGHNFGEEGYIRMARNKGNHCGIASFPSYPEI
Numbers without * were called inactive; ? = inconclusive; . = no result shown. In the library only some 1.1% were active in any assay of this set; here they are far more common.

SMILES | Her2 expr inh | CatL inh | CatB mix inh | CatB block | SKBR3 24h inh | CatS inh
Cc1ccc(S(=O)(=O)CCC(=O)c2ccc(O)cc2O)cc1 | -7.3* | 23.6 | -1.4 | 0.7 | 96.1 | 1.9
CS(=O)(=O)c1nc(-c2ccccc2)cc(C(F)(F)F)n1 | -23.6* | -6.3 | -0.3 | 0.0 | 28.0* | -4.4
CC(C)n1c(SCc2ccc(Cl)cc2)nc2c1c(=O)[nH]c(=O)n2C | -55.1* | -6.9 | 4.9 | -6.2 | 75.8 | 0.4
COc1ccccc1S(=O)(=O)Cc1ccc(C(=O)NCCN2CCCCCC2)o1 | 63.4 | 50.4* | 4.6 | 1.9 | . | -1.6
CCC(CCC(=O)Nc1cccc(C(=O)O)c1)C(=O)O (stereo unspecified) | 89.1 | -1.6 | -5.2 | -6.9 | 74.7 | 2.8
Nc1nonc1C(=O)OCC(=O)N1CCOCC1 | 90.8 | 7.7 | 7.7 | 30.6* | 95.3 | 0.0
O=c1c2ccccc2nc(COc2ccccc2)n1/N=C/c1ccco1 | 116.9 | . | -0.5 | 2.1 | 93.6 | 8.1
O=C(c1ccc(F)cc1)C(CN1CCOCC1)c1ccccc1 (stereo unspecified) | -19.2* | -15.7 | 0.3 | -0.4 | 22.2* | 1.0
CC(C(=O)NCc1ccc2c(c1)OCO2)N1c2cccc3cccc(c23)S1(=O)=O (stereo unspecified) | 126.7 | 1.6 | 1.6 | 1.8 | . | 7.0
CCN1CSC(=S)N(Cc2ccc(OC)cc2)C1 | -11.5* | . | . | . | . | .
COc1ccc(N2C(=O)C(CC(=O)O)S/C2=C\C(C)=O)cc1 (stereo unspecified) | 86.0 | 15.7 | -0.3 | 3.8 | 31.3* | 0.1
Clc1ccc(CSc2nnc([C@@H]3CCCN3)o2)cc1Cl | 82.2 | -2.0 | 1.6 | -3.7 | 71.9 | -31.9
COCCCN1C(=O)C(=O)/C(=C(/O)c2ccc(OC(C)C)cc2)C1c1cccnc1 (stereo unspecified) | 112.2 | -4.1 | 4.9 | -4.9 | 101.3 | -1.9
Cc1nn(CC(N)=O)c(=O)c2ccccc12 | 68.5 | -0.9 | . | 2.9 | 87.6 | .
COc1ccccc1C(=O)N1CCN(c2cccc(Cl)c2)CC1 | 40.5 | -2.6 | -2.0 | -0.6 | 40.2* | -5.0
Cc1cc(-n2[nH]c(C)c(C)c2=O)nc(-c2ccccc2O)n1 | 78.7 | 11.8 | -0.9 | 10.6 | 39.5* | -5.1
CC1CCN(CCCNC(=O)c2cc3c(=O)n(C)c4ccccc4c3n2C)CC1 | 98.1 | -1.4 | 0.3 | 1.0 | . | ?
COCCOC(=O)C1=C(C)NC(=O)NC1c1c(F)cccc1Cl (stereo unspecified) | 95.9 | . | -1.3 | 4.2 | 96.0 | -7.1
O=C(CSc1nnc(-c2cccs2)o1)OCc1ccccc1 | 90.1 | . | 1.8 | 7.3 | 42.5* | 14.0
C(=N/n1c2ccccc2c2ccccc21)/c1ccco1 | 1.7* | 10.5 | 2.5 | 4.5 | . | 6.7
Nc1ccc2ncccc2c1N | -18.6* | 79.4* | . | 7.3 | 88.1 | .
COCCN(CCOC)S(=O)(=O)c1ccc(C(=O)Nc2nnc(C3CC3)o2)cc1 | 116.8 | 39.0 | 9.8 | -1.4 | 81.8 | 12.7
CCOC(=O)C1=C(SCC(=O)Nc2ccccc2)NC(=O)C(C#N)C12CCCCC2 (stereo unspecified) | 93.3 | 11.3 | -1.8 | -3.0 | 90.1 | 2.5
OCCCc1nc2n(n1)C(c1cccs1)C=C(c1ccccc1)N2 (stereo unspecified) | 87.5 | . | 3.3 | -3.7 | . | -10.1
Cc1ccc(CNC(=O)c2cc3c(-c4ccc(Cl)cc4)nn(C)c3s2)o1 | -17.5* | 0.4 | 4.7 | 2.6 | . | -8.3
SMILES | Her2 expr inh | CatL inh | CatB mix inh | CatB block | SKBR3 24h inh | CatS inh
CCOC(=O)Cn1c(-c2nonc2NC(=O)c2ccccc2F)nc2ccccc21 | 73.4 | -14.0 | -0.1 | 1.6 | 69.7 | -3.8
O=C(C1CCN(S(=O)(=O)c2ccc(Br)s2)CC1)N1CCc2ccccc21 | 107.4 | 3.5 | 2.2 | 1.2 | . | 2.2
CCCCC(C(=O)O)C(C)CC(=O)Nc1cccc(C(=O)O)c1 (stereo unspecified) | -21.9* | -8.4 | . | -1.4 | 101.1 | .
CCN(CC)c1ccc(/C=N/n2c(=S)[nH]nc(C)c2=O)cc1 | 126.4 | 104.2* | 1.7 | 7.2 | . | -6.4
CCc1ccc(-c2nc(CN3CCC(C(=O)NCCN(CC)c4ccccc4)CC3)c(C)o2)cc1 | -12.5* | 3.7 | 8.0 | -5.0 | . | 6.3
CCN(CC)CCCN1C(=O)C(=O)/C(=C(/O)c2ccc(OC)c(Cl)c2)C1c1ccco1 (stereo unspecified) | 119.6 | -9.4 | -5.8 | 2.0 | 87.4 | -5.0
CCCn1c(NC(=O)c2ccco2)nc2ccccc21 | 0.7* | -6.4 | 3.8 | 2.3 | . | 0.7
CC(C)Cc1nc2oc3c(N4CCN(CCO)CC4)ncnc3c2c2c1CCCC2 | -3.6* | 7.2 | 3.4 | 2.2 | 81.4 | 6.7
Cc1ccc(CNC(=O)Cn2c(=O)oc3ccccc32)o1 | 117.2 | 6.4 | 0.7 | 5.2 | 38.0* | 13.3
CCc1cc(C(=O)Cc2ccc(F)cc2)c(O)cc1O | 81.8 | . | 2.4 | 1.2 | 86.7 | 6.4
O=C(CCN1CCN(c2ccccc2F)CC1)Nc1ccccc1F | 116.8 | 1.8 | 8.2 | -1.0 | . | 4.8
CCc1ccc(-c2nc(CN3CCC(C(=O)N4CCN(c5ccccc5)CC4)CC3)c(C)o2)cc1 | -15.4* | -2.1 | -2.8 | -0.8 | . | 14.3
Cc1cccc(C)c1NC(=O)C1(N2CCN(C(=O)c3ccco3)CC2)CCCCC1 | 71.1 | . | 0.7 | 6.5 | 84.5 | 11.3
O=C(c1cccs1)c1no[n+]([O-])c1C(=O)c1cccs1 | 8.8 | 15.2 | 17.3 | 19.3 | 57.5 | 12.8
c1ccc(CNC2=NCCC2)nc1 | -27.4* | 0.4 | -3.8 | 6.6 | . | -8.5
CCN(CCNC(=O)C1CCN(Cc2nc(-c3ccc(Cl)cc3)oc2C)CC1)c1ccccc1 | -16.7* | 18.4 | 4.2 | 0.2 | . | 10.1
CCOCCCNC(=O)C1c2ccccc2C(=O)N2CCc3ccccc3C12 (stereo unspecified) | 89.6 | 12.9 | 0.7 | 9.3 | 79.0 | 10.1
N#Cc1nc(N2CCOCC2)nc(N2CCOCC2)n1 | 84.2 | 67.2* | 8.2 | 9.2 | 103.1 | 31.9*
Cc1cc(NC(=O)CCS(=O)(=O)c2nc(-c3ccccc3)cc(C(F)(F)F)n2)no1 | . | 1.6 | -4.5 | -1.0 | 39.1* | -6.4
COc1ccc(OCCn2c(NC(=O)c3ccco3)nc3ccccc32)cc1 | 59.4 | -9.8 | -1.2 | 2.7 | 89.2 | -1.6
Cc1nc2ccccc2c(=O)n1/N=C/c1ccc(N(C)C)cc1 | 164.9 | 0.1 | 3.0 | 0.4 | . | -13.7
Nc1nonc1-c1nc2ccccc2n1CC(=O)N1CCN(c2ccc(F)cc2)CC1 | 80.1 | . | 9.9 | 36.9* | 87.0 | 4.0
Cn1c(C(=O)NCCN2CCCCCC2)cc2c(=O)n(C)c3ccccc3c21 | 91.9 | 16.0 | -0.5 | 1.3 | . | 69.5*
CC(=O)c1cccc(NC(=O)CN(C2CCCCC2)S(C)(=O)=O)c1 | 177.8 | -2.3 | 1.9 | 4.8 | 88.4 | 3.1

Compound activity (PubChem BioAssay)
